From PubChem BioAssay AID651899 (Broad Institute, 2012)
Entries with a potency or affinity are not part of this list. Unmarked numbers belong to inactive results. The rule behind the calls is not given here.

assay: HEK293 cell viability loss – plate reader, cherry-pick, cytotoxicity control, dose response (AID 651899); settings: series mostly up to 26 µM; activity change, negative = cytotoxicity: at the top concentration;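 note: cells exposed to compound for 48 hours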

SMILES	activity change, negative = cytotoxicity
Cc1nn(CCC(=O)O)c2nc(-c3cccnc3)cc(C(F)(F)F)c12	-7.73%
O=C(C[C@@H]1C[C@@H]2c3cc(NC(=O)c4cccnc4)ccc3O[C@@H]2[C@@H](CO)O1)NCc1cccnc1	2.97%
CCN(CC)S(=O)(=O)c1ccc(NC(=O)c2ccc(Cl)nc2)cc1	-17.2%
Cc1c(C(N)=O)sc(N)c1C(=O)OC(C)C	36.6%
CC(=O)N1CC[C@@H]2[C@@H](CO)N(C)c3ccc(-c4ccccc4)cc3[C@@H]21	29.7%
CC(=O)c1ccc(N2CCN(C(=O)c3ccc4c(c3)OCO4)CC2)cc1	-0.24%
CCCCN1C(=O)c2ccc(C(=O)Nc3cccnc3)cc2C1=O	-18.1%
CC(=O)c1ccc(C(=O)N2CCCC(CCC(=O)N(C)CCc3ccccn3)C2)s1 (stereo unspecified)	26.2%
COc1ccc(Nc2c(-c3ccc(OC)cc3)nc3cnccn23)cc1	17.8%
CN1c2ccc(-c3cccc(F)c3)cc2[C@H]2[C@H](CCN2C(=O)c2ccc3c(c2)OCO3)[C@H]1CO	1.38% [at 23.5 µM]
N#Cc1ccc(-c2ccc3c(c2)[C@@H]2[C@@H](CCN2C(=O)c2ccc(F)cc2)[C@@H](CO)N3)cc1	14.8%
COc1cc(-c2n[nH]c(=S)n2-c2cccc(C(F)(F)F)c2)cc(OC)c1OC	-17.8%
O=C(COc1ccc2ccc(=O)oc2c1)N1CCN(c2ccc(F)cc2)CC1	-4.76%
COc1ccc(NC2c3ccccc3C(=O)N2c2cccnc2)cc1Cl (stereo unspecified)	-15%
Cc1ccc(Cc2c(C)nc3nc(SCC(=O)NCCCN4CCCCC4)nn3c2C)cc1	20.8%
CC1=C(C#N)C(c2cccnc2)C2=C(CC(c3ccc(Cl)cc3)CC2=O)N1 (stereo unspecified)	-11.8%
CCc1c(C(=O)NCCc2ccc(OC)c(OC)c2)[nH]c(C)c1C(C)=O	-19.5%
CN1CCN(c2ncnc3c2[nH]c2ccc(F)cc23)CC1	13.6%

SMILES	activity change, negative = cytotoxicity
CC(=O)c1ccc(NC(=O)CN2CCN(c3ccccc3)CC2)cc1	-22.7%
Cc1nc2nc(SCC(=O)N3CCOCC3)nn2c(C)c1Cc1c(F)cccc1Cl	-13.1%
CC(=O)c1ccc(C(=O)N2CCCC(CO)(Cc3ccccc3C)C2)s1 (stereo unspecified)	-20.1%
C[C@@H]1CN([C@H](C)CO)C(=O)c2cc(C#Cc3cccnc3)cnc2O[C@H]1CN(C)S(C)(=O)=O	9.57%
O=C(C1CCCN(S(=O)(=O)c2cccnc2)C1)N1CCn2c1nc1ccccc12 (stereo unspecified)	-4.71%
COc1cc(-c2n[nH]c(=S)n2C(C)c2ccccc2)cc(OC)c1OC (stereo unspecified)	29.1%
Cc1cccc(C2c3[nH]c4ccccc4c3CCN2C(=O)CN2CCOC2=O)n1 (stereo unspecified)	12.6%
Cc1cccc(-n2c(SCC(=O)N(C)C3CCS(=O)(=O)C3)nc3ccccc3c2=O)c1C (stereo unspecified)	5.58%
O=C(N[C@H]1CC[C@@H](CCn2cc(-c3cccnc3)nn2)O[C@H]1CO)c1ccccc1F	3.59%
O=C(CSc1nc2c(c(=O)n1-c1ccc(Cl)cc1)SCC2)N1CCOCC1	-6.89%
O=C(CSc1nc2ccccc2c(=O)n1-c1ccccc1)N1CCN(CCO)CC1	27.2%
O=C(Nc1ccccc1)N1CCN(Cc2ccc3c(c2)OCO3)CC1	9.86%
CN(Cc1ccccc1)C(=O)CCS(=O)(=O)c1ccc2c(c1)NC(=O)CS2	37.7% [at 12 µM]
O=c1[nH]c(N2CCN(Cc3ccc4c(c3)OCO4)CC2)nc2c1CCCC2	17.7%
Clc1ccc(CSc2nnc(-c3cccnc3)o2)cc1	-9.76%
CCCC(=O)Nc1cccc(NC(=O)c2ccc(C)c([N+](=O)[O-])c2)c1	-12.6%
O=C(Nc1ccc(F)c(Cl)c1)C1CCCN(c2cnccn2)C1 (stereo unspecified)	17.6%
O=C(c1cccc(F)c1)N1CC[C@@H]2[C@@H](CO)Nc3ccc(-c4cccc(F)c4)cc3[C@@H]21	4.74%
